# Hits are enriched below; roughly 2.7% of the tested compounds scored in any of these assays.
# ERa SRC1 pot = ER-alpha (human) coactivator binding potentiation | 1.3% of 86,000 active | coactivator binding (% of control), % at 25.6 µM | TR-FRET ERalpha-LBD/SRC-Cy5 coactivator binding, 2 h; 100 = basal binding, no effect; in the data active means activity above about 200%;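 further: binding measured in presence of low estradiol as agonist stimulus; 0% = peptide alone without receptor and 100% = receptor with peptide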
# Target sequence (P03372 whole entry, looked up, the tested form may be a part): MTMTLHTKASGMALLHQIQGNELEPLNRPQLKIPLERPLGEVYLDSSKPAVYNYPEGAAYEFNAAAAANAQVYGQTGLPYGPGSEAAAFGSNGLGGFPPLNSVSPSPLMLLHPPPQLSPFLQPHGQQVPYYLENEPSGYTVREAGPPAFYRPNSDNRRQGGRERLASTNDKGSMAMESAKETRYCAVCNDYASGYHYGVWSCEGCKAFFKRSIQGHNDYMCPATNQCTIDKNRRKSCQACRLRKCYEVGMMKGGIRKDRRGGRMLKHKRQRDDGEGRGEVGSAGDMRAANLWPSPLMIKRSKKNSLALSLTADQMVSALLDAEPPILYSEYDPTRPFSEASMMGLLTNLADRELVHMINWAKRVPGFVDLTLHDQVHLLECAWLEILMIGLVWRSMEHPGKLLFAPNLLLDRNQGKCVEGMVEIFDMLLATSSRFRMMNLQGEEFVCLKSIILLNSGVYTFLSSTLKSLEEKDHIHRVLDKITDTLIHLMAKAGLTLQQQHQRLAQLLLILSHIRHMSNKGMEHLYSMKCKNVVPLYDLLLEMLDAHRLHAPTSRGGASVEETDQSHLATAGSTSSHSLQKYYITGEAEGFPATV
# ERa SRC1 inh = blocks coactivator binding to human estrogen receptor alpha | P03372 | TR-FRET ER-alpha LBD / SRC-1 peptide, estradiol-bound | inhibition, % at 25.6 µM | 1.7% of 86,000 active | AID 629; in the data active means inhibition above about 50%;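 further: 0% = receptor plus peptide control and 100% = peptide only without receptor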
# ERb SRC1 inh = blocks coactivator binding to human estrogen receptor beta; 1.3% of 86,000 active; AID 633; TR-FRET ER-beta LBD / SRC1-Cy5 peptide binding; receptor agonist-loaded with 1 µM estradiol; inhibition, % at 25.6 µM; Q92731;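 active means compounds whose percent inhibition of the receptor-coactivator binding signal exceeds about 50% in the single-dose screen, limit read from the data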;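 further: 0% = receptor plus peptide wells without compound and 100% = peptide-only wells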
# MRP-1 activ = activates MRP-1; 0.61% of 140,000 active; H69AR cells + doxorubicin, viability rescue, CellTiter-Glo; viability increase, % at 10 µM;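 active means viability gain under doxorubicin at or above a set limit, the compound median plus 3 SD, cut at about 4.7% in these data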;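 further: MRP-1 overexpressing cells given doxorubicin 25 µM after compound pretreatment; 18-22 h compound pretreatment then 72 h with doxorubicin before readout; 0% = doxorubicin-only wells and 100% = vehicle-treated cells without doxorubicin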
# MRP reversal = compounds reversing MRP-mediated drug resistance | H69AR cells + 2 uM doxorubicin, CellTiter-Glo, 72 h | differential viability (reversal), % at 10 µM | 0.04% of 85,000 active | AID 602;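 active means viability drop by adding the cancer drug above about 55%, with treated viability meeting a 40% cutoff, limit read from the data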;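 further: viability without doxorubicin minus viability with 2 µM doxorubicin for each compound; larger differential means the compound sensitizes cells more to doxorubicin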
# Starred values were filed as active, the others as inactive; · = no result given; [ ] = remark or other dose.
SMILES,ERa SRC1 pot,ERa SRC1 inh,ERb SRC1 inh,MRP-1 activ,MRP reversal
CCOC(=O)c1ccc(CNC(=O)c2cc3cccc(OC)c3oc2=O)o1,111.3,3.7,11.2,·,-11.2
CSCCOC(=O)c1[nH]c2c(c1C)C(=O)CC(c1ccco1)C2 (centres undefined),121.4,55.8*,50.2*,-3.9,-16.6
Cc1cc(NC(=O)Cc2cccs2)no1,16.6,96.8*[fluorescence artefact?],88.7*[fluorescence artefact?],-2.6,-16.0
CC(SC1=NCCS1)C(=O)Nc1nnc(-c2ccc(Br)cc2)s1 (centres undefined),179.5,-6.1,1.2,5.8*,-26.5
CN(C1CCCCC1)S(=O)(=O)c1ccc(S(=O)(=O)N2CCN(CCC#N)CC2)cc1,112.8,-8.0,53.8*,-0.7,10.0
Clc1ccccc1N1CCN(c2ncnc3nc[nH]c23)CC1,98.7,6.3,0.2,-0.6,15.1
Cc1ccc(Cn2c(SCC(=O)N/N=C/c3ccc(C)o3)nc3ccccc32)cc1,·,·,·,4.7*,·
Cc1nn(C)c(C)c1CNC(=O)c1cnn2c1NC(c1ccccc1)CC2C(F)(F)F (centres undefined),111.7,-2.9,-3.9,-3.4,1.8
Cc1cccc2cc(CN(Cc3ccccc3)C(=O)N3CCOCC3)c3nnnn3c12,102.6,9.3,-0.9,·,-13.2
CSc1cccc(NC(=O)/C=C/c2cccc(Cl)c2)c1,·,·,·,1.0,·
CN(C)C(=O)Cn1c(SCC(=O)N2CCCc3ccccc32)nc2ccccc21,828.7*[fluorescence artefact?],21.3,-14.0,-3.8,-9.7
CNC(=O)N(C1=NCCCCC1)c1ccc(Br)cc1,·,·,·,-0.1,·
CCn1c(SCC(=O)Nc2ccc3c(c2)c2ccccc2n3CC)nnc1-c1cnccn1,105.2,73.5*,28.7,-7.6,14.3
O=C1C=C(c2ccccc2)OC(=O)C1C(=O)c1ccccc1 (centres undefined),102.8,-12.6,-4.5,-2.6,7.5
CCC(=O)Nc1ccccc1Oc1ccccc1,118.2,2.8,-6.1,-0.1,0.1
CC(C)Oc1nc(-c2ccccc2O)nc2ccccc12,222.0*[fluorescence artefact?],9.3,9.4,-1.2,9.1
CCC(C(=O)NC1CCCCC1)n1c(SCc2cccc(F)c2)nc2ccncc21 (centres undefined),·,·,·,-1.8,·
COc1ccccc1-c1nnc2n1N=C(c1ccc(O)c(O)c1)CS2,49.6,60.1*[fluorescence artefact?],74.5*[fluorescence artefact?],-3.8,-25.4
COc1ccc(NC(=O)c2cc(-c3ccc(C)o3)nc3ccccc23)cc1OC,77.2,79.0*[fluorescence artefact?],68.2*[fluorescence artefact?],-0.5,-13.7
CC(=O)N(C)c1ccc(NC(=O)COc2ccc(Br)cc2C)cc1,·,·,·,-2.0,·
CCOc1cccc(NC(=O)C2CCCN(S(=O)(=O)c3ccc(-n4cnnn4)cc3)C2)c1 (centres undefined),236.9*[fluorescence artefact?],-8.3,-1.1,-0.4,·
CC(C)(C)NC(=O)COC(=O)c1snc(C(=O)NC2CCCCC2)c1N,111.6,-0.2,-1.6,1.7,14.5
c1cncc(Oc2cccc(Oc3cccnc3)c2)c1,90.1,-8.3,97.8*[fluorescence artefact?],-1.9,-8.3
CCc1nnc(NC(=O)[C@@H](NC(=O)c2cccc(S(=O)(=O)N(CC)CC)c2)C(C)C)s1,·,·,·,5.2*,·
Cn1c(C(=O)NCCCN2CCCCCC2)cc2c(=O)n(C)c3ccccc3c21,120.4,53.3*[fluorescence artefact?],0.7,-4.3,9.9
SMILES,ERa SRC1 pot,ERa SRC1 inh,ERb SRC1 inh,MRP-1 activ,MRP reversal
Cc1ccc(-n2[nH]c(C)c(/C=N/Nc3ccc([N+](=O)[O-])cc3[N+](=O)[O-])c2=O)cc1,·,·,·,-2.6,·
COc1ccccc1Cn1c2nc3ccccc3nc2c2c(=O)n(CC(C)C)cnc21,141.4,16.7,5.6,·,-1.2
CCCCCNCc1cccc(Br)c1,·,·,·,-2.8,·
Cc1noc(C)c1COC(=O)c1ccc(-c2nc3ccccc3s2)s1,151.8,61.0*[fluorescence artefact?],42.3,0.2,-1.9
Cc1cccc(-n2ncc3c(N4CC(C)CC(C)C4)ncnc32)c1 (centres undefined),111.9,-4.7,-9.7,5.3*,-6.3
O=C1/C(=C/c2cccnc2)SC(=S)N1c1ccccc1,·,·,·,2.2,·
Cc1nn(-c2ccccc2)c(C)c1NC(=O)Cc1cccs1,61.8,58.9*[fluorescence artefact?],53.4*,-2.0,-5.7
Cc1cc(C)n(CC(O)COc2ccc(OCC(O)Cn3nc(C)cc3C)cc2)n1 (centres undefined),103.0,-3.1,3.8,·,4.8
CCCc1cc(=O)oc2cc(OCC(=O)Nc3ccc4c(c3)OCCO4)ccc12,215.5*[fluorescence artefact?],45.4,39.7,-2.9,-0.4
O=c1[nH]c(=O)n(Cc2ccco2)c2c1C(C(F)(F)F)(C(F)(F)F)N=C(CCc1ccccc1)N2,81.2,59.5*[fluorescence artefact?],24.6,-5.1,-7.2
O=C(COc1ccc(Cl)cc1)NCc1nnc2c3ccccc3c(-c3ccccc3)nn12,·,·,·,5.0*,·
Cc1cc2cc(CNC(=O)Nc3ccccc3)ccc2n1C,222.0*[fluorescence artefact?],11.2,17.3,-0.5,-10.7
Cc1cccn2c(=O)c3cc(C(=O)NCc4ccco4)c(=N)n(CCc4ccccc4)c3nc12,54.9,92.7*[fluorescence artefact?],59.0*,·,2.6
CCC(Sc1nc2ccccc2o1)C(=O)Nc1nnc(C)s1 (centres undefined),·,·,·,6.4*,·
COC(=O)Cn1c(=O)cnc2ccccc21,103.2,5.0,-1.1,1.7,3.3
O=[N+]([O-])c1ccc(Cl)c(/C=N/n2c(-c3cccnc3)n[nH]c2=S)c1,·,·,·,-3.8,·
Cn1nc(CC(=O)NC2CCCCCCCCCCC2)c2ccccc2c1=O,49.7,90.6*[fluorescence artefact?],54.5*[fluorescence artefact?],-2.5,5.8
Cc1c(C(=O)NCCCN2CCOCC2)oc2c1C1(CCC2)SCCS1,·,·,·,-1.7,·
CCOC(=O)N1CCC(n2c(=S)[nH]c3cc(OCC)c(OCC)cc3c2=O)CC1,106.2,41.0,51.9*[fluorescence artefact?],-0.7,14.4
CCOC(=O)c1c(C)[nH]c(C)c1C(=O)CSc1nnc(-c2cc(OC)c(OC)c(OC)c2)o1,313.2*,-42.1,-3.3,-3.0,6.8
O=C(O)CCCNc1cc(N2CCC3(CC2)OCCO3)c2noc3c2c1C(=O)c1ccccc1-3,41.1,27.2,87.7*[fluorescence artefact?],-3.9,-11.6
CN(C)CCCN1C(=O)C(=O)/C(=C(/O)c2ccc(S(=O)(=O)N(C)C)cc2)C1c1ccncc1 (centres undefined),115.5,4.5,-12.6,·,3.0
CCOC(=O)CNC(=O)c1cnn2cccnc12,104.3,4.5,37.8,-1.0,0.5
O=C(Nc1ccc(N2CCCCC2)cc1)c1cccnc1Cl,87.6,-0.4,-3.4,-0.7,2.4
COCC(=O)Nc1c(C(=O)Nc2ccccc2OC)oc2ccccc12,213.3*[fluorescence artefact?],5.0,10.3,-1.5,1.6
SMILES,ERa SRC1 pot,ERa SRC1 inh,ERb SRC1 inh,MRP-1 activ,MRP reversal
O=c1[nH][nH]c(-c2ccccc2)c1C=Nc1ccccc1Cl,·,·,·,-2.0,·
C[C@]12CC[C@@H]3c4ccc(O[C@@H]5O[C@H](C(=O)O)[C@@H](O)[C@H](O)[C@H]5O)cc4CC[C@H]3[C@@H]1C[C@@H](O)[C@@H]2O,429.1*,-8.4,9.9,·,-12.9
O=C(CCc1ccccc1)Nc1ccc(N2CCOCC2)cc1,111.2,3.9,59.1*,-2.3,0.6
COc1cc(/C=N/c2oc(-c3ccccc3)cc2C#N)ccc1O,·,·,·,0.2,·
Fc1ccc(CN2CCN3CCCC3C2C2CCCCC2)cc1F (centres undefined),·,·,·,-1.3,·
CCSc1nnc(NC(=O)C(Cc2ccccc2)n2cccc2)s1 (centres undefined),248.5*[fluorescence artefact?],-6.6,-8.0,-1.2,-0.9
CCCOc1ccc(/C=C/C(=O)Nc2ccc([N+](=O)[O-])cc2)cc1,·,·,·,-1.2,·
